From PubChem BioAssay (NCATS)
Several values for one entry are separate records, joined by “and”; a condition that tells them apart may be missing. Identical values can stand only once. Records with an inconclusive call do not appear. Entries that show only a call come without a potency. Activity calls are given as the source filed them. Calls follow the shape of the dose curve; as a rule, active = well fitted curve in the direction sought with a large enough effect; inconclusive = small, poorly fitted or top-dose-only effect, or another doubt; inactive = no such curve, though single readings can be large; an effect the other way counts as inactive or inconclusive.

What was measured:
[1] = target: Tyrosine-protein kinase Yes (Homo sapiens) (UniProt P07947); test: qHTS for small molecule inhibitors of Yes1 kinase: Primary Screen (AID 686947); conditions: Yes1 kinase biochemical qHTS inhibition; series mostly up to 76.9 µM; also: nearly all actives have a fitted effect of over 60% in size; also: potency is read from the fitted curve at half-maximal effect
Sequence of Tyrosine-protein kinase Yes (Homo sapiens) (P07947 whole entry, looked up): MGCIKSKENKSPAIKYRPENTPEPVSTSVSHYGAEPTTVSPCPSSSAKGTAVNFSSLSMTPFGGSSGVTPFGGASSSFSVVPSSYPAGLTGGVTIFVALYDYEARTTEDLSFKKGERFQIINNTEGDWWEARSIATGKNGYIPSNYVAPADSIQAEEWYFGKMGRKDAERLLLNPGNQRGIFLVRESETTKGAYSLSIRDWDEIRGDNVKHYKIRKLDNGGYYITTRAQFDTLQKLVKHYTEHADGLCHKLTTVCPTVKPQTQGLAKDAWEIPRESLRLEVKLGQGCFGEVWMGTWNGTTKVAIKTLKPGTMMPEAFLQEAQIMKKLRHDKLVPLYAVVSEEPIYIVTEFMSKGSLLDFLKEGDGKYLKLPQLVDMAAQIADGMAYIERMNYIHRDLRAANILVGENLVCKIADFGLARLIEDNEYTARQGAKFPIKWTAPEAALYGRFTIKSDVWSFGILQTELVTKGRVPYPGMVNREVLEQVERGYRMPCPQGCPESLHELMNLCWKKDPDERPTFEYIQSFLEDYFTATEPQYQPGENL
In short: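 In this qHTS format, inhibition is expressed relative to DMSO controls with enzyme (maximum) and without enzyme (minimum). The 60 min room-temperature reaction uses 0.1 mM ATP, with ADP detected by luminescence.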

[2] = qHTS for small molecule inhibitors of Yes1 kinase: Counter Assay (AID 686950); conditions: series mostly up to 76.9 µM;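 also: no kinase present so only ADP-Glo detection of a fixed ADP amount is tested; luminescence from ADP-Glo reporting ADP in a fixed ATP and ADP mixture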
In short: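 Measuring interference with ADP-Glo, the assay ran 60 min at room temperature on an ATP/ADP mix lacking enzyme. Values were normalized to ATP-plus-ADP (maximum) and ATP-only (minimum) DMSO controls.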

Structure (SMILES): FC(F)(F)CNc1nccc(-c2cnn3ncccc23)n1
- Potency [1]: inactive
- outcome [2]: inactive

Structure (SMILES): Cc1ccc2c(-c3ccnc(Nc4ccc5c(c4)OCCO5)n3)c(-c3ccc(C(F)(F)F)cc3)nn2n1
- Potency [1]: 0.823 µM (active)
- outcome [2]: inactive

Structure (SMILES): COc1cc2c(cc1Nc1nc(Nc3ccsc3C(N)=O)c3cc[nH]c3n1)N(C(=O)CN(C)C)CCC2
- Potency [1]: inactive
- outcome [2]: inactive

Structure (SMILES): COc1ccc(-c2coc3ncnc(N)c23)cc1
- Potency [1]: 11.6 µM (active)
- outcome [2]: inactive

Structure (SMILES): Nc1nccc(-c2c(-c3ccc(F)cc3)ncn2C2CCNCC2)n1
- Potency [1]: 2.07 µM (active) and 6.54 µM (active)
- outcome [2]: inactive

Structure (SMILES): NS(=O)(=O)c1ccc(N=Nc2c(O)[nH]c3ccc(-c4cnco4)cc23)cc1
- Potency [1]: inactive
- outcome [2]: inactive

Structure (SMILES): NS(=O)(=O)c1ccc(N=Nc2c(O)[nH]c3cccc(CCc4ccncc4)c23)cc1
- Potency [1]: inactive
- outcome [2]: inactive

Structure (SMILES): CCn1c(-c2nonc2N)nc2ccc(F)cc21
- Potency [1]: inactive
- outcome [2]: inactive

Structure (SMILES): COc1ccc(-c2ccc3c(NC(=O)C4CC4)n[nH]c3n2)cc1
- Potency [1]: 6.54 µM (active)
- outcome [2]: inactive

Structure (SMILES): FC(F)(F)c1cccc(Nc2nccc(-c3cnn4nc(-c5ccccc5)ccc34)n2)c1
- Potency [1]: 14.6 µM (active)
- outcome [2]: inactive

Structure (SMILES): CCCN1CCC(c2ccc(Nc3nc(Nc4cc(F)ccc4C(N)=O)c4cc[nH]c4n3)c(OC)c2)CC1
- Potency [1]: inactive
- outcome [2]: inactive

Structure (SMILES): Fc1ccc(-c2nn3ccccc3c2-c2ccncc2)cc1
- Potency [1]: 23.2 µM (active)
- outcome [2]: inactive

Structure (SMILES): CS(=O)(=O)CCNCc1cc(-c2cc3c(Nc4ccc(OCc5cccc(F)c5)c(Cl)c4)ncnc3s2)cs1
- Potency [1]: 46.3 µM (active)
- outcome [2]: inactive

Structure (SMILES): FC(F)(F)c1cccc(-c2nn3ncccc3c2-c2ccnc(Nc3ccc4c(c3)OCCO4)n2)c1
- Potency [1]: 0.412 µM (active)
- outcome [2]: inactive

Structure (SMILES): CCn1cc(-c2ccnc3[nH]ccc23)c(-c2cccc(NC(=O)Nc3ccc(OCc4ccccc4)cc3)c2)n1
- Potency [1]: 9.23 µM (active)
- outcome [2]: inactive

Structure (SMILES): COC(=O)Nc1nc2ccc(Sc3ccc(NC(=O)Nc4cc(C(F)(F)F)ccc4F)cc3)cc2[nH]1
- Potency [1]: inactive
- outcome [2]: inactive

Structure (SMILES): COc1ccc(-c2cc3c(N)ncnc3o2)cc1
- Potency [1]: 6.54 µM (active)
- outcome [2]: inactive

Structure (SMILES): N#Cc1c(NC(=O)CN2CCOCC2)sc2c1CCCC2
- Potency [1]: inactive
- outcome [2]: inactive

Structure (SMILES): CC(=O)Nc1cccc(C#Cc2cncnc2Nc2ccc(OCc3cccc(F)c3)c(Cl)c2)c1
- Potency [1]: 23.2 µM (active)
- outcome [2]: inactive

Structure (SMILES): NS(=O)(=O)c1ccc(Nc2cc(-c3cccc(O)c3)[nH]n2)cc1
- Potency [1]: 23.2 µM (active)
- outcome [2]: inactive

Structure (SMILES): CNC(=O)c1cncc(C=Cc2ccccc2Cl)c1
- Potency [1]: 8.23 µM (active)
- outcome [2]: inactive
